We go through 107 sequences from PubChem BioAssay AID1508600 (Functional Genomics Laboratory (NCATS/FGL), 2020).

Hit rate of the full screen: of about 53,000 sequences, about 3,700 (7%) were called active.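 Rule for the calls: active = gene knockdowns whose robust z-score for IL-1 alpha signal is at least 2 or at most -2, so actives lie on both sides; inactive = the rest.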 Shown is part of a subset that was picked to be rich in actives.

The nature of the test: Components of the Cytosolic LPS Sensing Pathway: Gene Identification via Genome-wide siRNA Screen.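 Note: robust z of the log signal after scaling to non-targeting control siRNA wells of the plate.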 To be noted: RAW264.7 macrophages, IL-1a HTRF, actives lie on both sides, screened at 100 nM (by protocol), cells primed 5 h with Pam3CSK4 first. The procedure, abridged:
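RAW264.7; siRNA 100 nM final, RNAiMAX, 48h 37 degrees C; Pam3CSK4 5 h; LipidA + TransIT-TKO 24 h; IL-1a HTRF; CellTiter-Glo viability; robust z vs negative-control median.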
A general note: In TR-FRET formats the signal depends on donor and acceptor labels being close together.
CCUGUGGAUCCAUUUGUUCTT against Tex15: the z-score is -2.25 (active). GCCAAAUUAAGUAUCUUGATT against Lamp2: the z-score is 0.371 (inactive). Under GGCAGAAACUAAGAAUGAATT against Mx1 stands -0.292 (inactive); under GCUGUUCGUGAGGAUAACCTT against Yipf1, 1.2 (inactive); under GGUCAAGUCAGCAUUCCUGTT against Hspbp1, -1.78 (inactive). Consider CCAUGUGCGACCUGAUAAUTT against Cmtm7, for which the z-score is 0.155 (inactive). In the case of GGAAGAAUGUGGGUAAAGATT against Gimap9, the z-score was -2.01 (active).

As for GGAGAAAUAAGUGCAGGUGTT against Rhox2a, the z-score was -0.622 (inactive). In the case of GGUAAAACAGAGGAGUCGGTT against Scaf1, the z-score was -0.444 (inactive). In the case of CCCGGAGUGGUCAGAAGUATT against Mapkapk2, the z-score was -0.376 (inactive). To GGGUUGUAUGGCUCAAAUATT against Olfr728 belongs 0.734 (inactive); to GGGCUACAAGAAAAAGUAUTT against Krt85, 2.69 (active). Under GCCGUACGAAAAAUAAGCATT against Rps7 stands -0.402 (inactive); under GGAUUUCAACAGACAGGUGTT against Paip2b, 0.877 (inactive); under CCAGAGGUCUCUAUUAAGATT against Cad, -0.0939 (inactive). Under CCACUUAUAACUCAUAGUUTT against Ugt2b34 stands 0.0725 (inactive); under GCUGUUAAAACUCUCGUUATT against Pdk3, 2.02 (active). In the case of CCUCGUUCCUUUGAAAUCATT against Gfi1, the z-score was 0.255 (inactive). Take GCUCAAGUUAAUCUGUUGUTT against Ywhae: the z-score is 0.962 (inactive). Under GCACAAGAAAUCGAAUAUGTT against Acr stands -0.00119 (inactive).

On to CCUACCCUAACCAUUACACTT against Enpp5, for which the z-score was -0.267 (inactive). Under GGAGAGACUCAGGAGUUUUTT against Rnd2 stands 2.74 (active).

For GACAAAACAAUUUCCUAUGTT against Olfr805, the z-score is -0.318 (inactive). UUGAUUUGGUAGCCUGCUCTT against Olfr1303: the z-score was 0.962 (inactive). As for CGUUGCAGUCUAAGCUUGUTT against Rabac1, the z-score is 4.44 (active). Under GGGUCUGGUUCUGUAACCATT against Pou4f3 stands -1.94 (inactive); under “CCUGGAGGAGUAUUUACACTT against H2-Ob”, -1.17 (inactive). CCCGAUUAUCUAGUGAUACTT against Sbk1: the z-score was 0.311 (inactive). As to GCGUGAGCUAAUGUUCACATT against Agpat2, the z-score was -0.255 (inactive). Under GCCAACAUGUAUCAAAGCUTT against Rpgr stands -1.11 (inactive); under GCAUGAUUACCAGAACCACTT against Fcgr2b, 0.225 (inactive). To GGACUAUUGUCUCAUUUGATT against Olfr1189 belongs 1.04 (inactive); to GGUAACUGUGGACUUAUCUTT against Olfr665, -2.17 (active); to GGAUUGUCAGCCAAGAAACTT against Uba7, -0.085 (inactive). To GGCUUUAAUGUGUCAGUACTT against Slc25a5 belongs -0.228 (inactive); to GGGACAAUGAAUGUGAUCUTT against Adam39, -2.81 (active); to GGAUAUCACCUUCGAGAUATT against Ankrd7, -0.0496 (inactive).

In the case of GGAACAGUCCUACUGAUAUTT against Cdkn1a, the z-score was -0.271 (inactive). Under “GCCCAUUAAUGGGAUAUAATT against Ccdc134” stands 0.148 (inactive).

On to GCCAAGAAACAAUACUCAUTT against Olfr1352, for which the z-score was 0.694 (inactive). Turning to GCGAAAACUUCGGAUCUAUTT against Smarcd2, the z-score was 1.29 (inactive). GGUUGGACAACAUAAUAAGTT against Riox2: the z-score is 1.17 (inactive). Under GGACCUGGAGAAAUUGAAGTT against Nlrp6 stands 1.82 (inactive). Take GGUCAGAUUAUGCUUUAGATT against Mrgpre: the z-score was -0.783 (inactive). To GGCACAGAAUAUCCACCACTT against Olfr283 belongs -1.01 (inactive). Under CCAAUCUUAGUCAUCCAUUTT against Foxo6 stands -2.27 (active); under CGUGGAAAAGCUAUGUGCGTT against Lif, -0.188 (inactive); under GGAAGAAUCCUCCAUGGAGTT against Mrpl24, 1.35 (inactive). GGCACAUAUGAGGACUACCTT against Myl6b: the z-score is 0.786 (inactive). Under CCCAGUAUCAGACUAUCAUTT against Inpp4a stands -0.178 (inactive).

Consider GGUGAUAAAGUCAUUCCACTT against Adh1, for which the z-score was 0.759 (inactive).

In the case of CCUGGUCACUCCAAACCCATT against Zfp950, the z-score was -2.11 (active). As to GGAUCUGUGAGUUUGUAGCTT against D930030D11Rik, the z-score was 0.585 (inactive). For the sequence GGACAUUAGCCAACACAUCTT against Scp2d1, the z-score was 1.17 (inactive). Take GGCUACAAAUCCAACUAUCTT against Ppp1r32: the z-score is 0.181 (inactive). Consider CCUGAAGCCUCAAUACACATT against Ugt1a1, for which the z-score was 0.967 (inactive).

Turning to GCUGAACGUGAGAUUGUGCTT against Acta1, the z-score was 1.33 (inactive). To CCCAAACAGACUAGAUCCGTT against Rab20 belongs 3.37 (active); to GAUCCUGCAUCUUUAGUGUTT against Ascl1, -0.0831 (inactive); to GUUACAGUAUUCUAUGGGATT against Olfr1080, 0.508 (inactive).

As to GGAUCACGUUUCAAACAUCTT against Mtmr12, the z-score is 0.296 (inactive). Under GGCGCACACUUUCACCUAATT against Tmem170 stands 0.194 (inactive); under GGAUGUUUUAACUUGGAAATT against Sema5a, 2.25 (active); under CCUGCCAAUCUGUCUAAGUTT against Haus1, -0.121 (inactive). GGAUGUCUUUGUUCACCAGTT against Ybx2: the z-score is -0.267 (inactive). To GGACUCUGAUCUCUAUCAGTT against Tac2 belongs -0.357 (inactive); to GGGUUCAUAUGUUUUGGAUTT against C130050O18Rik, 1.38 (inactive). To GGCUCUUCUUAUGCACCCUTT against Pdyn belongs -0.543 (inactive); to CCCACAGAACCACACAUUCTT against H2-DMa, 3.11 (active); to GGCCAAGGACAUUAUAAAUTT against Scly, -0.585 (inactive). To CCCAACAAUGCUGCACAUGTT against H1f8 belongs 0.157 (inactive); to CCAACCUCCCAUUCUGAAUTT against Ttc22, 1.71 (inactive); to GGGAAAAGUGGUAAAUUAUTT against Shprh, 0.194 (inactive). In the case of GGUUGGACGUGGUGAAGAATT against Chtf18, the z-score is -2.24 (active). To CGGAGCCAAAUACGAAGGGTT against Jph3 belongs -0.548 (inactive).

For GGCUACAAAGAUGCAGACUTT against Pi4k2a, the z-score was 0.22 (inactive). For the sequence GGGACUGGAAUUGACAUCCTT against Trpm4, the z-score was -1.38 (inactive). For the sequence GGACUCCGUCAUAUACGAATT against Olfr1102, the z-score was -0.187 (inactive).

Take GCACCAAUCAAUGAGGAGATT against Was: the z-score was -0.785 (inactive).

Consider GGACUCAAGAGAAAUUCAATT against Nod2, for which the z-score was 2.19 (active). Under GGACGGCAGAAAGCAUUUATT against Olfr317 stands 0.693 (inactive); under CCCUUGCUAGUCCUUCUAUTT against Bora, -0.65 (inactive).

Take CCUUCUGUAGUUGGAAUCATT against Them5: the z-score is 1.41 (inactive). In the case of CUUUGUCAGCCAUGUAUCCTT against Tas2r104, the z-score is 0.468 (inactive). Under GGAGAAAGCUGCUCAUGAATT against Caml stands -0.477 (inactive). Regarding GGUGCUGAGCAUGGUGUUATT against Spag4, the z-score was 3.17 (active). To GGUUCACGGUUUAUAAAGUTT against Sgk3 belongs -0.652 (inactive); to GGGUGGAGAAAUUUUAAUGTT against Dse, -0.22 (inactive); to GUUCUAUGGUAGACAUUAUTT against Gm5414, -2.35 (active). Consider GGUGAACCCUUUGAGGAAGTT against Gstt3, for which the z-score was -0.42 (inactive).

Turning to GGGAUAAAGAUGAAGAACUTT against Tmem167b, the z-score is 1.31 (inactive). GCAGACAACUAGACAUACATT against Selenok: the z-score was -0.42 (inactive).

In the case of GGUGUUUCAUAUGGUUACUTT against Psma3, the z-score was -0.94 (inactive). Consider GGAAAAAAUCACAUUGACUTT against H2ac6, for which the z-score was -0.835 (inactive). GGAAGUUAAGCAUAGUUUCTT against Flrt3: the z-score was 1.15 (inactive). As for GGCUUUUCAGCAGGUUUAATT against Ube2g1, the z-score was 5.04 (active). To GGUGUUAGCUUCUCAAAAUTT against Cltrn belongs 0.497 (inactive).

For GGUGACUUCGGAGAAAAGGTT against Sncaip, the z-score is 0.257 (inactive). For the sequence GGGCAAACGGAGGAAUGAATT against Slc35g3, the z-score was 2.47 (active). To GGUUCGUCGCCUUUUAGGGTT against Alx4 belongs 3.74 (active); to GCUGGAAUACGGAAAAUGGTT against Gbe1, -1.56 (inactive).

On to GGAGAAAAGCUGUAUACACTT against Tmem177, for which the z-score was 1.22 (inactive).

Take GGACAUUCUUUAAGAAGAUTT against Tjp3: the z-score is -0.584 (inactive). To GGGUGACAGGUUGAUCUCATT against Tcn2 belongs -2.11 (active). As for GGCCAUCUUGAAUUUUUUATT against 2410002F23Rik, the z-score was 0.0652 (inactive). To CGGCUCGUACACAUGUGAATT against Creld2 belongs 0.199 (inactive); to GCACAUCAACAUUGAUACUTT against Atp11c, -0.0521 (inactive).
